# Most compounds without a hit are left out; they make up all but 4.8% or so of the library.
# hgDAF-12 ag – hgDAF-12 agonism, primary luciferase screen. AID 687014. 1.8% of 370,000 active. HEK293 GAL4-hgDAF12 UAS-luciferase reporter, agonist luminescence; normalized to butyrate control. activation, % at 6.8 µM;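 active = activation above a cutoff set at the mean of all screened compounds plus 3 SD, cut at about 10% in these data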
# DAX1 inh-1 – inhibitors of DAX1 repression of SF-1 activated StAR promoter. HEK293T StAR-luciferase reporter, SF-1/DAX-1 repression relief. 1.1% of 370,000 active. inhibition, % at 6.8 µM;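 active = inhibition above the mean over all tested compounds plus 3 SD, cut at about 3.6% in these data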;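 note: higher inhibition means more luminescence from relief of DAX-1 repression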
# ssDAF-12 act – activates DAF-12 receptor from parasite S. stercoralis. HEK293 ssDAF-12/GRIP1 lit1-tk-luc reporter, luminescence; % of 3 µM dafachronic acid response. activation, % at 6.8 µM. 1% of 370,000 active;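 active = activation above the mean over all tested compounds plus 3 SD, cut at about 0.9% in these data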
# hcDAF12 agonist – activates DAF-12 receptor from parasite H. contortus. HEK293 hcDAF-12 lit1-tk-luc reporter, luminescence; 0% DMSO, 100% Δ7-dafachronic acid. activation, % at 6.8 µM. 1.4% of 370,000 active. AID 652067;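 active = activation above the mean of all tested compounds plus 3 SD, cut at about 5.5% in these data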
# DAX1 inh-2 – NR0B1 (DAX1) inhibition | HEK293 Gal4-DAX1 luciferase reporter, luminescence | inhibition, % at 6.75 µM | 0.99% of 340,000 active;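 active = inhibition above the mean over all tested compounds plus 3 SD, cut at about 4.2% in these data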;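 note: inhibition shows as a rise in luminescence from relieved DAX1 repression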
# Target sequence (P51843 207-470 limits assumed): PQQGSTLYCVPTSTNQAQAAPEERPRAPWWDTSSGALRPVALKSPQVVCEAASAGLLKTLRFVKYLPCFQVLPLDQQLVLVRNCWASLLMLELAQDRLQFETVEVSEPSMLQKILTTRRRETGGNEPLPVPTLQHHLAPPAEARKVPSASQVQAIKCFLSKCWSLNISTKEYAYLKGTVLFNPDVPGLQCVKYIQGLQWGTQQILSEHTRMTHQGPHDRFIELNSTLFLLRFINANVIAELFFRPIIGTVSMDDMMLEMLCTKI
# Rev-erbA mod – modulators of human Rev-erb alpha DNA binding; activity, % at 10 µM; Rev-erbα–FITC-DNA binding, fluorescence polarization, 90 min; AID 1259318; P20393; 0.79% of 370,000 active;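 active = activity above about 14%, limit read from the data; passing the limit was not always enough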
# NR1D1 mod conf – confirmation of modulators of human Rev-erb alpha DNA binding. 61% of 3,000 active. Rev-erb alpha FITC-DNA binding, fluorescence polarization, 90 min. shares compounds with Rev-erbA mod. activation, % at 25 µM;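 active = activation at or above a set limit, or at least 3 SD above the negative control mean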
# RORg counter – counter-screen for Rev-erb alpha modulators: RORgamma DNA binding. shares compounds with Rev-erbA mod. purified RORgamma protein-FITC-DNA binding, fluorescence polarization. IC50, µM. 8% of 910 active;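 active = Compounds whose fitted half-maximal concentration for disrupting protein-DNA binding is below 10 micromolar; the record names Rev-erb in its text, so the target is in doubt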
# A number is an active result; – = inactive; · = no result shown; + = active, no number.
SMILES,hgDAF-12 ag,DAX1 inh-1,ssDAF-12 act,hcDAF12 agonist,DAX1 inh-2,Rev-erbA mod,NR1D1 mod conf,RORg counter
Cc1cccc(-c2nnc(-c3ccc(N)cc3)o2)c1,–,–,–,–,–,–,·,·
Clc1ccc2nc(CSc3nnc(-c4c[nH]c5ccccc45)o3)cn2c1,–,–,–,–,–,–,·,·
CCOc1ccc(NC(=O)c2cccc3ccccc23)cc1,–,–,–,–,–,–,·,·
O=C(c1ccccc1)N1N=C(c2ccccc2)CC1c1ccccc1 (stereo not drawn),–,–,–,–,–,–,·,·
COc1ccc(N/C=C2\C(=O)c3c(sc(C)c3C)N(C)S2(=O)=O)cc1,–,–,–,–,–,78,–,·
Cc1cc(C)c2c(N)c(C(=O)N/N=C/c3cccs3)sc2n1,–,–,–,–,·,80.0,54.1,–
Cc1cc(C(=O)N2CCN(S(C)(=O)=O)CC2)sc1-c1ccccc1,–,–,–,–,–,41,35,·
Cc1ccc(C(=O)Nc2ccncc2)c(Cl)c1,–,–,–,–,–,–,·,·
C=NC(C(=O)N[C@H]1C(=O)N2C1SC(C)(C)C2C(=O)O)c1ccccc1 (stereo partly drawn),·,·,·,·,·,–,·,·
Cc1cccc(CSc2nc3ccncc3n2CC(=O)Nc2cc(C)cc(C)c2)c1,–,–,–,–,–,29,13,·
CC1CCN(S(=O)(=O)c2ccc3c(c2)c(=O)c(C(=O)NCc2cccs2)cn3C)CC1,–,–,–,–,–,29,–,·
O=C(Cn1cc(C(F)(F)F)cc(Cl)c1=O)Nc1cc(Cl)cc(Cl)c1,–,–,–,–,–,59,27,·
CCOC(=O)N1N=C(c2ccccc2)CC1(O)C(F)(F)F (stereo not drawn),–,–,–,–,–,–,·,·
O=C(/C=C/c1ccc(OCCCF)cc1)Nc1ccnc(-c2cccnc2)n1,–,–,–,–,–,24,22,·
CCN(CC)c1ccc(C(=O)OCc2cc(=O)oc3cc(O)ccc23)cc1,–,–,–,–,–,33,17,·
O=C(NC1CCCCN(Cc2ccc(Cl)cc2)C1=O)c1cccs1 (stereo not drawn),–,–,–,–,·,–,·,·
Cc1ccc(-c2cc(C(=O)NN=Cc3sccc3C)[nH]n2)cc1C,–,–,–,–,·,–,·,·
CCOC(=O)c1cc2c(=O)c3ccccc3oc2nc1C,11,–,–,–,–,53,44,–
CC(=O)Nc1ccc(C(=O)c2ccccc2)cc1,–,–,–,–,–,–,·,·
CN(c1ccccc1)S(=O)(=O)c1ccc(C(=O)Nc2ncccc2O)cc1,–,–,–,–,–,–,·,·
COc1cc(OC)cc(C(=O)Nc2ccc([N+](=O)[O-])cn2)c1,–,–,–,–,–,–,·,·
CCc1ccc(C(=O)COC(=O)c2ccc(-c3nnc(-c4ccccc4)o3)cc2)cc1,–,–,–,–,–,23,–,·
CC1(Cc2ccccc2OC(F)(F)F)C(=O)Nc2ccc(OC(F)(F)F)cc21 (stereo not drawn),–,–,–,–,·,73,94,–
CCN(CC)c1ccc(/C=C(\C#N)C(N)=S)cc1,–,–,–,–,–,76,64,–
CCOC(=O)c1ccc(Nc2cc(C)nc(-c3ccccc3O)n2)cc1,–,–,–,–,–,38,–,·
SMILES,hgDAF-12 ag,DAX1 inh-1,ssDAF-12 act,hcDAF12 agonist,DAX1 inh-2,Rev-erbA mod,NR1D1 mod conf,RORg counter
COc1cc(-c2cc(-c3ccccc3)nc(SCC(=O)Nc3nccs3)c2C#N)cc(OC)c1OC,–,–,–,–,–,72.1,–,·
CC(C)CSc1nnc(-c2ccco2)n1C,–,–,–,–,·,–,·,·
CCCNC(=O)N1CC[C@H]2[C@@H]1c1cc(-c3ccc(F)cc3)ccc1N(C)[C@H]2CO,–,–,–,–,·,–,·,·
CCCCN(C)c1c2c(nc3ncnn13)CCCC2,–,–,–,–,·,–,·,·
COC(=O)c1ccccc1-c1c2ccc(=N)cc-2oc2cc(N)ccc12,–,–,–,–,–,+,+,–
CC(=O)c1cccc(NC(=O)c2cccc(NC(=O)c3ccco3)c2)c1,–,–,–,–,–,45,99,5.7
CC1CCN(CCCNS(=O)(=O)c2cc3c(cc2Br)CCN3C(=O)C2CC2)CC1,–,–,–,–,·,–,·,·
N/C(=N\OC(=O)CCc1ccccc1)c1ccc(Br)cc1,–,–,–,–,–,–,·,·
CN1CCc2c1nc1ccccc1c2N (tested in a mixture with another compound),–,–,–,–,–,–,·,·
COc1ccc(-c2nsc3c(N4CCN(S(=O)(=O)c5ccccc5F)CC4)ncnc23)cc1,–,–,–,–,–,31.5,–,·
COc1cc(/C=C/C(=O)OCC(=O)c2ccc(S(=O)(=O)N3CCCCC3)cc2)cc(OC)c1OC,–,–,–,–,–,18,–,·
CC(C)(C)c1ccc(C(=O)c2c[nH]c(C(=O)NCc3cccs3)c2)cc1,–,–,–,–,–,96,94,–
Cn1cc(C2NC(=O)c3ccccc3N2)c2ccccc21 (stereo not drawn),–,–,–,–,–,25,18,·
O=C(Nc1nccs1)c1cccc(N2C(=O)C3C4C=CC(C4)C3C2=O)c1 (stereo not drawn),–,–,–,–,–,–,·,·
O=[N+]([O-])c1ccc(N=Nc2ccc(O)cc2O)cc1,–,–,–,–,–,37,23,·
O=C(C(=O)N1CCC(CNS(=O)(=O)c2ccccc2OC(F)(F)F)CC1)c1cccs1,–,–,–,–,·,–,·,·
Cc1cc(NCCCOC(C)C)n2c(nc3ccccc32)c1C#N,–,–,–,–,–,44,–,·
Cc1ccc(-c2cc3c(N=O)c4ccccc4c-3n[nH]2)cc1,–,–,–,–,–,–,·,·
CCOC(=O)c1csc(NC(=O)C2CCCN(S(=O)(=O)c3ccccc3[N+](=O)[O-])C2)n1 (stereo not drawn),–,–,–,–,·,–,·,·
O=C(Cn1cc(C(F)(F)F)cc(Cl)c1=O)Nc1cccc(Cl)c1,–,–,–,–,–,–,·,·
COC(=O)C1CN(Cc2cn(Cc3ccc(C)cc3)nn2)CCS(=O)(=O)N1Cc1ccc(C)cc1 (stereo not drawn),–,–,–,–,·,–,·,·
COC(C(=O)N/N=C(\C)c1ccc(C)cc1)c1ccccc1 (stereo not drawn),–,–,–,–,–,–,·,·
CCOC(=O)/C=C1/SCC(=O)N1CCOc1cccc(Br)c1,–,–,–,–,–,23.7,11.9,·

# Compound activity deposited in PubChem BioAssay by several laboratories.
